tim23-1 inh: growth inhibitors of tim23-1 mutant yeast, primary screen, luminescence, uHTS; S. cerevisiae tim23-1 growth, BacTiter-Glo luminescence, 24 h; inhibition, % at 20 µM; 1.3% of 330,000 active;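 active = growth inhibition of the mutant yeast at or above 50%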;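 also: temperature-sensitive mutant grown at 25 °C; plate controls were DMSO-treated mutant yeast for no effect and medium wells lacking yeast for full effect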
PfHsp90 set2: growth inhibition of PfHsp90-expressing yeast, primary screen, antimalarial PfHsp90 inhibitor project, S. cerevisiae, BacTiter-Glo luminescence, single point, set 2. BacTiter-Glo ATP, 48 h; yeast lacking PDR1 and PDR3 efflux regulators. 0.32% of 310,000 active. AID 504621, 2011. inhibition, % at 9.4 µM;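 active = every replicate shows inhibition above about 80%, whatever the replicate mean, limit read from the data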;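 also: 0% = DMSO neutral controls and 100% = 20 µM radicicol positive controls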
TIM10 inh: growth inhibitors of isogenic TIM10 control yeast, primary screen, counter-screen for tim10-1 yeast inhibitor project, luminescence, uHTS | S. cerevisiae TIM10 strain growth, BacTiter-Glo luminescence, 24 h | 1.4% of 330,000 active | inhibition, % at 10 µM | AID 463195, 2010;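 active = inhibition of 40% or more at the single tested concentration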;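 also: wild-type TIM10 isogenic control strain grown at permissive 25 °C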
tim10-1 inh: growth inhibitors of tim10-1 mutant yeast, primary screen, luminescence, uHTS | S. cerevisiae tim10-1 ts strain growth, BacTiter-Glo, 24 h | inhibition, % at 20 µM | 2.2% of 330,000 active | AID 463190, 2010;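 active = inhibition of at least 40%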;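 also: mutant grown at 25 °C; 0% = DMSO wells with yeast and 100% = wells holding no yeast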
NALP3 yeast inh: NALP3 inflammasome inhibitors in reconstituted yeast, primary screen, luminescence, uHTS | AID 2825, 2010 | Yeast reconstituted NLRP3/ASC/caspase-1, beta-gal luminescence, 24 h | inhibition, % at 10 µM | 0.39% of 330,000 active;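 active = inhibition of 50% or more; inactive = inhibition below 50%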;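 also: plate controls were induced DMSO wells for no effect and uninduced yeast grown without galactose for full effect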
tim10-1 conf: growth inhibitors of tim10-1 mutant yeast, confirmation, single concentration, luminescence, S. cerevisiae; shares compounds with tim10-1 inh; S. cerevisiae tim10-1 ts strain growth, BacTiter-Glo, 24 h; inhibition, % at 20 µM; 56% of 7,400 active; AID 463213, 2010;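 active = inhibition of yeast growth at or above a set limit in either of two repeat tests at 20 µM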;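 also: tim10-1 mutant grown at permissive 25 °C to find synthetic lethal compounds; 0% = DMSO yeast wells and 100% = medium wells without yeast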
The depositor's hits bear a star; x = not tested or not shown. Compounds with a hit are over-represented: about 3.7% of the library has one in this group of screens.

SMILES	tim23-1 inh	PfHsp90 set2	TIM10 inh	tim10-1 inh	NALP3 yeast inh	tim10-1 conf
CC(=O)Cn1cnc2sc(-c3ccccc3)cc2c1=O	10.4	-31.9	14.6	11.4	15.7	x
CSc1nc(-c2ccc(Cl)cc2)nn1C(=O)c1ccccc1	25.6	21.4	23.8	9.5	14.3	x
Cc1nn(-c2nnc(NC3CCCCC3)nn2)c(C)c1Br	36.5	-7.8	22.4	45.2*	32.3	34.5*
CCNC(=O)COC(=O)c1sccc1C	-9.1	10.6	-21.1	-7.1	-0.5	x
CC1CCCN(C(=O)c2ccc(-c3ccccc3Cl)o2)C1 (stereo not given)	29.1	-0.1	-7.6	32.6	14.7	x
Cc1ccc(-c2nc(CN3CCN(C(=O)C4CCCO4)CC3)cs2)cc1 (stereo not given)	3.9	3.7	-0.9	6.8	4.1	x
O=C(Oc1ccc2c(c1)O/C(=C\c1ccncc1)C2=O)c1ccccc1	34.7	-7.5	33.2	41.8*	3.9	12.9
Cc1ccc(CNCc2cc3c(C(C)(C)C)nn(-c4ccccc4)c3[nH]c2=O)cc1	45.7	x	23.9	49.7*	24.9	38.7*
CCOC(=O)C1=NNC(C(=O)c2ccc(C)cc2)C1c1ccc(OC)cc1 (stereo not given)	7.3	-86.7	11.1	41.1*	0.6	12.8
Cn1c(=S)[nH]c2sc3c(c2c1=O)CCC(C(C)(C)C)C3 (stereo not given)	17.7	-10.2	4.9	32.4	-0.6	x
O=C(COc1ccccc1Cl)NC(=S)Nc1ccccc1N1CCCC1	29.1	8.9	18.8	51.1*	5.5	19.9
CCSc1nnc2ccc(-c3ccc(C)cc3)nn12	38.4	-13.6	-5.3	45.4*	-9.5	24.3
c1csc(-c2nnc(Cc3cccc4ccccc34)o2)c1	25.7	x	5.5	45.2*	11.6	22.5
COc1cccc(CN2CCN(C(=O)c3ccc(-c4ccccc4)cc3)CC2)c1OC	30.7	-0.3	39.2	44.3*	27.7	26.7
COc1ccc(/C(N)=N/OC(=O)CCC2CCCC2)cc1OC	20.1	-30.1	8.7	45.7*	8.0	36.8*
O=C(/C=C/c1cccs1)Nc1nccs1	1.3	14.3	1.8	-0.4	29.9	x
CC(=O)c1sc(NC(=O)c2c(F)cccc2F)nc1-c1ccccc1	31.0	-23.6	27.4	51.5*	18.3	26.3
O=C(CSc1n[nH]c(=O)n1-c1ccccc1)N1CCOCC1	10.3	5.8	-8.7	7.2	-4.0	x
Cc1cc(-c2ccc(C)c(S(=O)(=O)NCc3ccc(Br)cc3)c2)on1	46.3	11.5	0.1	43.2*	19.0	-6.6
CCCN1CCc2c(sc3nc(SCC)n(-c4ccc(OC)cc4)c(=O)c23)C1	2.1	16.7	-27.4	-37.8	48.7	x
CCCCCC(=O)Nc1nnc(CCc2ccccc2)s1	4.1	-14.1	8.5	17.6	28.6	x
O=C1CC(N2CCCCCC2)C(=O)N1c1ccc(F)cc1 (stereo not given)	33.2	x	38.7	53.6*	-6.5	45.0*
O=C(Nc1ccc(S(=O)(=O)Nc2cnc3ccccc3n2)cc1)c1ccc(Cl)c([N+](=O)[O-])c1	-3.0	-8.7	-1.3	-9.5	7.1	x
CC(=O)C1=C(O)C(=O)N(c2ccc(O)cc2)C1c1cccc(F)c1 (stereo not given)	4.5	-7.3	-15.8	-3.2	2.0	x
O=C1c2cc(O)cc(O)c2C(=O)c2c1cc(O)c([C@@H](CO)CCO)c2O	3.5	27.5	3.1	10.3	11.8	x
SMILES	tim23-1 inh	PfHsp90 set2	TIM10 inh	tim10-1 inh	NALP3 yeast inh	tim10-1 conf
COCC(Cc1ccccc1)NC(=O)Cn1cc(C)c(=O)[nH]c1=O (stereo not given)	x	2.6	x	x	x	x
CN(C)S(=O)(=O)c1ccc(C(=O)NCC2CC2(Cl)Cl)cc1 (stereo not given)	5.9	8.1	7.3	-13.5	17.6	x
C(=N\N(Cc1ccccc1)c1ccccc1)/c1cccnc1	20.1	-20.1	-0.6	-4.0	5.6	x
Cc1nc(SCC(=O)N2CCOCC2)c2c(=O)n(C)c(=O)n(CC(C)C)c2n1	-1.7	5.7	-7.7	-9.2	-6.8	x
Cc1ccc(OCC(=O)O/N=C(\N)Cc2ccc([N+](=O)[O-])cc2)cc1C	29.1	1.8	16.1	52.4*	22.1	53.3*
O=[N+]([O-])c1ccc(COc2ccc(-c3[nH]ncc3-c3ccccc3)c(O)c2)cc1	3.8	20.1	5.0	17.4	21.3	x
Cc1ccn2c(NC3CCCC3)c(-c3cccs3)nc2c1	32.5	-12.5	21.1	46.2*	18.3	30.7*
O=C(NC(=S)NCCC1=CCCCC1)c1cncc(Br)c1	30.0	-52.9	27.3	42.1*	-15.3	23.9
COCCCNC(=O)c1c(N)n(/N=C/c2cccnc2)c2nc3ccccc3nc12	0.5	-3.2	9.4	30.5	11.8	x
CCC(=O)NC(=S)Nc1cccc(NC(=O)c2ccccc2Cl)c1	46.8	-0.2	29.7	44.8*	-7.3	23.4
COc1ccc(CCNC(=O)c2c(O)c3ccccc3[nH]c2=O)cc1	-1.7	1.3	-20.4	-40.4	14.3	x
CC1CCN(c2ccccc2NC(=S)NC(=O)C(C)(C)C)CC1	43.8	2.3	34.6	48.6*	25.4	32.5*
CCc1nc2ccc(C(=O)N3CCN(c4cccc(OC)c4)CC3)cc2nc1CC	39.3	-13.7	23.8	45.5*	9.8	13.4
CC1Cc2ccccc2N1C(=O)COC(=O)c1c2c(nc3ccccc13)CCCCC2 (stereo not given)	34.5	10.6	35.1	40.8*	19.2	36.4*
O=C1CN(Cc2ccccc2)C(=NCc2ccco2)S1	33.9	5.9	4.3	45.2*	27.1	19.6
Cn1c(COc2ccc([N+](=O)[O-])cc2)nnc1SCC(=O)NCC1CCCO1 (stereo not given)	-3.3	-10.6	-3.4	-5.9	3.0	x
OCCn1c(-c2ccc3c(c2)OCO3)csc1=Nc1ccccc1	44.5	53.1	24.5	48.3*	10.9	32.6*
Clc1cccc(/C=N\Nc2nccs2)c1	47.0	-47.8	37.2	47.6*	-8.8	12.3
COc1ccc(C2=COc3ccccc3C(=O)N2)cc1	13.7	x	8.4	10.7	32.3	x
Cc1ccc(CSCCNC(=O)CSCc2ccc([N+](=O)[O-])cc2)cc1	32.8	x	14.1	41.6*	30.5	29.1
O=C(NCc1ccccc1)C(c1ccncc1)N(C(=O)c1ccccn1)c1ccccc1 (stereo not given)	17.6	12.3	6.4	5.7	17.4	x
CCCCCCC(=O)N(O)C1CC(=O)N(c2ccc(C)cc2)C1=O (stereo not given)	29.0	106.2*	37.5	70.9*	-1.3	44.4*

Screens deposited in PubChem BioAssay by several laboratories.
